From PubChem BioAssay (NCI)
Compounds without any hit were thinned out: in the full panel of roughly 83,000, 20% have a hit.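 Cell lines were cultured in 96-well plates, exposed to a single compound concentration, and assessed for percent growth 48 hours later.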 Calls of active or inactive are those of the source. The calls were made as follows: active = growth percent below 10; inactive = the rest.

What was measured:
Assay in all cases: NCI-60 one-dose screen, 48 h (100 = growth as untreated, 0 = no growth, -100 = all killed)
Details in all cases: 10 µM unless noted
HCT-15 colon = system: HCT-15 colon
HT29 colon = system: HT29 colon
SNB-75 CNS = system: SNB-75 CNS
SNB-19 CNS = system: SNB-19 CNS
U251 CNS = system: U251 CNS
PC-3 prostate = system: PC-3 prostate
SK-MEL-5 melanoma = system: SK-MEL-5 melanoma
UACC-62 melanoma = system: UACC-62 melanoma
LOX IMVI melanoma = system: LOX IMVI melanoma
SK-MEL-28 melanoma = system: SK-MEL-28 melanoma
SK-MEL-2 melanoma = system: SK-MEL-2 melanoma
EKVX NSCLC = system: EKVX NSCLC
SN12C renal = system: SN12C renal
UO-31 renal = system: UO-31 renal
TK-10 renal = system: TK-10 renal
ACHN renal = system: ACHN renal
CAKI-1 renal = system: CAKI-1 renal
CCRF-CEM leukemia = system: CCRF-CEM leukemia
MOLT-4 leukemia = system: MOLT-4 leukemia

Measured: growth

COc1ccc(C(=O)c2cc(C)c(OC)c(C)c2)c(OC)c1N(C(=O)CCl)C(=O)CCl
active: HCT-15 colon 4.71% | HT29 colon 3.24% | SK-MEL-5 melanoma -9.39% | CCRF-CEM leukemia 8.61%
inactive: SNB-75 CNS 45.2% | SNB-19 CNS 11.9% | U251 CNS 16.1% | PC-3 prostate 13.1% | UACC-62 melanoma 24.5% | LOX IMVI melanoma 14.1% | SK-MEL-28 melanoma 54% | SK-MEL-2 melanoma 27.8% | EKVX NSCLC 51.7% | SN12C renal 31.3% | UO-31 renal 39.3% | TK-10 renal 52.5% | ACHN renal 18.2% | CAKI-1 renal 42% | MOLT-4 leukemia 13.2%

COc1ccc(C/C(=C(\C)c2ccc(OCCN3CCCC3)cc2)c2ccc(OCCN3CCCC3)cc2)cc1
inactive: HCT-15 colon 11.9% | SNB-75 CNS 83.2% | SNB-19 CNS 72.6% | PC-3 prostate 50.9% | SK-MEL-2 melanoma 102% | EKVX NSCLC 81.3% | SN12C renal 73.8% | UO-31 renal 53.4% | TK-10 renal 87.3% | ACHN renal 54.1% | CAKI-1 renal 80.7%
active: HT29 colon -58.1% | U251 CNS -39.7% | SK-MEL-5 melanoma -48.8% | UACC-62 melanoma -55.6% | LOX IMVI melanoma -92.5% | SK-MEL-28 melanoma -86.9% | CCRF-CEM leukemia 0.621% | MOLT-4 leukemia -17.5%

CN[C@@H](C)C(=O)N[C@H]1CCS[C@H]2CC(C)(C)[C@@H](C(=O)N[C@H]3c4ccccc4C[C@H]3OCC#CC#CCO[C@@H]3Cc4ccccc4[C@@H]3NC(=O)[C@H]3N4C(=O)[C@@H](NC(=O)[C@H](C)NC)CCS[C@H]4CC3(C)C)N2C1=O
inactive: HCT-15 colon 109% | HT29 colon 112% | SNB-75 CNS 16.5% | SNB-19 CNS 97.1% | U251 CNS 100% | PC-3 prostate 102% | SK-MEL-5 melanoma 66.2% | UACC-62 melanoma 102% | LOX IMVI melanoma 69.7% | SK-MEL-28 melanoma 107% | SK-MEL-2 melanoma 73.7% | EKVX NSCLC 121% | SN12C renal 97.8% | UO-31 renal 97.8% | TK-10 renal 130% | ACHN renal 106% | CAKI-1 renal 99.9% | CCRF-CEM leukemia 25.1% | MOLT-4 leukemia 95.5%

COc1cc(NC(C)CCCNC(=O)CCC(=O)NCCCNCCCCCCCCNCCCNC(=O)CCC(=O)NCCCC(C)Nc2cc(OC)cc3cccnc23)c2ncccc2c1 (stereo unspecified)
inactive: HCT-15 colon 108% | HT29 colon 67.5% | SNB-75 CNS 54.2% | SNB-19 CNS 57.9% | U251 CNS 35.1% | PC-3 prostate 77.6% | SK-MEL-5 melanoma 97.1% | UACC-62 melanoma 84.2% | LOX IMVI melanoma 35.7% | SK-MEL-28 melanoma 78.1% | SK-MEL-2 melanoma 78.4% | EKVX NSCLC 79.6% | SN12C renal 42.9% | UO-31 renal 91.4% | TK-10 renal 82.6% | ACHN renal 88.9% | CAKI-1 renal 95.1% | CCRF-CEM leukemia 58.9% | MOLT-4 leukemia 76.4%
